# From PubChem BioAssay
# Assay: JC-1 mitochondrial signal, unstimulated MM1S myeloma – cell-based, JC-1 fluorescence, 24 h, 100 nL compound, profiling panel (AID 1170); also: test concentration not given here
# Conditions: MM1S mitochondrial potential, higher = more signal
row,Structure (SMILES),z-score
1,COC(=O)Cn1c(C(=O)N2CCCC2)cc2c1C[C@H]1CN(C(=O)c3ccccc3)[C@@](Cc3ccccc3)(C(=O)OC)[C@@H]21,-1.25
2,O=C1C[C@@](C(=O)NCCN2CCOCC2)(c2ccc([N+](=O)[O-])cc2)[C@@H](c2ccc(CO)cc2)N1C1CCCCC1,1.22
3,CC(=O)NCCCC[C@@H]1NC(=O)[C@H]2C[C@@H](C(=O)NCCCCCCN(C)C)[C@@H](c3cccc(OCCO)c3)N2C1=O,-0.376
4,CC(C)(C)OC(=O)CC[C@]1(C(=O)N2CCCCC2)N=C(c2ccc(OCCCO)cc2)O[C@H]1c1ccccc1,0.317
5,CC(=O)NCCCC[C@@H]1NC(=O)[C@H]2C[C@@H](C(=O)NCCCCCCN(C)C)[C@@H](c3ccc(O)cc3)N2C1=O,0.116
6,O=C1C2C=CC(C(O)Cc3ccccc3)N(Nc3ccc([N+](=O)[O-])cc3)C2C(=O)N1c1ccccc1 (stereo unspecified),-0.876
7,C=C(COC)C(=O)CC[C@H](OC(=O)c1ccccc1-c1ccccc1C(=O)O)c1cccc(OCCO)c1,-0.0895
8,C=CC[C@@]1(C(=O)NCC(O)CO)N=C(c2ccc(OCCCO)cc2)O[C@@H]1c1ccccc1CN=[N+]=[N-] (stereo partly specified),-0.873
9,O=C(CS)NCCCCCCNC(=O)[C@@H]1C[C@@H]2C(=O)N[C@@H](Cc3ccccc3)C(=O)N2[C@@H]1c1ccc(O)cc1,-0.716
10,C=CC[C@]1(C(=O)N2CCCCC2)N=C(c2ccc(OCCCO)cc2)O[C@H]1c1ccccc1N=[N+]=[N-],-0.511
11,COC(=O)[C@@]1(Cc2ccc(OC)cc2)[C@H]2c3cc(C(=O)N(C)C)n(Cc4ccc(C)c(F)c4F)c3C[C@H]2CN1C(=O)c1ccccc1,-1.3
